Screening results deposited in PubChem BioAssay by National Center for Advancing Translational Sciences (NCATS).
D2 PAM-1 – positive allosteric modulators of human D2 dopamine receptor | AID 485347 | HEK293 T-REx D2, calcium flux, EC20 dopamine potentiation | potentiation, % at 10 µM | 340,000 tested, 0.34% active;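 active = potentiation over 3 SD above the plate norm, cut at about 30% in these data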
Target sequence (P14416 whole entry, looked up): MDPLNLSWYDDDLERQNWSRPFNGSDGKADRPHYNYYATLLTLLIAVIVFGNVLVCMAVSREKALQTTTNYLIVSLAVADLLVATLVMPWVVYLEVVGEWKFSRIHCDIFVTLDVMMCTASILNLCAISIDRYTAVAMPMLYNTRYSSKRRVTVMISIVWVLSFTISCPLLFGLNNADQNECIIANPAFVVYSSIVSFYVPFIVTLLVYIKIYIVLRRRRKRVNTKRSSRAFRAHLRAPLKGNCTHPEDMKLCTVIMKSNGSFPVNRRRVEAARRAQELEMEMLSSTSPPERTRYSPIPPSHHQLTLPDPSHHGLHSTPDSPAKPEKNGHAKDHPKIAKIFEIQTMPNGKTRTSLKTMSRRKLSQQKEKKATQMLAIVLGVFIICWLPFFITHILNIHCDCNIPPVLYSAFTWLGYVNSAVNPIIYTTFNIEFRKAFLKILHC
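Using a no-wash calcium dye in inducible, force-coupled HEK293 Trex cells expressing D2, we tracked fluorescence each second for 180 s after compound, then for 180 s after EC20 dopamine to detect augmented signalling.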
LDHA block – inhibitors of human lactate dehydrogenase A; P00338; purified LDHA, NADH/diaphorase-resazurin fluorescence; hits give low values; activity change, % (values are at about 110 or 230 µM); 480,000 tested, 0.15% active; in the data active = activity change below about -30%; inconclusive = mostly about -25% to -30%
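Human LDH5 at 2 nM final in Tris HCl pH 7.4 with 0.06 mM NADH and 0.2 mM pyruvate, reacted 5 minutes at room temperature. Remaining NADH coupled via diaphorase/resazurin; resorufin fluorescence read at 0 and 20 minutes, normalized to enzyme-free and DMSO wells.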
D2 PAM-2 – human D2 receptor positive allosteric modulation. 360,000 tested, 0.23% active. AID 624464. DiscoveRx D2 beta-arrestin cells, luminescence, 90 min; 100% = 57 uM dopamine signal. potentiation, % (no concentration beside the values); in the data active = potentiation above about 50%; inconclusive = mostly about 30% to 49%
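PathHunter D2 cells, attached overnight at 37 deg C, received compound in DMSO plus dopamine at EC20 (50 nM final) for 90 min at 37 deg C. Beta-arrestin recruitment was read as luminescence after 1 h with detection reagent at ambient temperature.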
D2 ag-1 – agonists of human D2 dopamine receptor. activation, % at 2 µM. 340,000 tested, 0.53% active. P14416. HEK293 T-REx D2 cells, calcium flux agonist mode;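 active = activation over 3 SD above normal in the single-dose calcium agonist read, cut at about 30% in these data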
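Tetracycline-induced HEK293 T-REx cells with force-coupled D2 receptor, plated overnight at 30 C, loaded with no-wash calcium dye. After a 10 s baseline, compound was pin-added and calcium flux read kinetically for 180 s; calcium rises flagged agonists.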
D2 antagonist – D2 dopamine receptor (human) antagonism. P14416. inhibition, % at 10 µM. HEK293 TREx D2 cells, calcium flux, dopamine EC80. AID 485344. 340,000 tested, 2% active; in the data active = inhibition above about 30%; inactive = below that, where a call was filed
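Inhibition of EC80 dopamine-driven calcium flux, recorded kinetically, defines activity here; cells are a tetracycline-induced HEK293 T-REx line expressing force-coupled D2.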
D2 ag-2 – agonists of human D2 dopamine receptor (beta-arrestin) | DiscoveRx PathHunter D2 beta-arrestin, luminescence, 90 min; 100% = 57 uM dopamine signal | activation, % (no concentration beside the values) | 360,000 tested, 0.084% active | AID 624465; in the data active = activation above about 40%; inconclusive = between about 15% and that limit
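Agonist mode: compounds alone added to overnight-plated D2 PathHunter cells for 90 min at 37 C, with 57 uM final dopamine (EC100) defining full response. Beta-arrestin recruitment detected by chemiluminescent reagent, read after 1 h at ambient temperature.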
D3 ag – activates human D3 dopamine receptor beta-arrestin recruitment; shares compounds with D2 ag-1; 2,300 tested, 4% active; DiscoveRx D3 beta-arrestin cells, luminescence, 90 min; Potency, µM (top dose mostly 76.9 µM), actives largely listed as activators; note: nearly all actives have a fitted effect of over 70% in size
D2 ag-3 – activates human D2 dopamine receptor in D3 counterscreen; Potency, µM (titrated, usually from 76.9 µM), usual class: activators; 2,300 tested, 5.9% active; DiscoveRx PathHunter D2 beta-arrestin, luminescence, 90 min; response scale: percent relative to full dopamine signal; shares compounds with D2 ag-1; AID 720507; note: nearly all actives have a fitted effect of over 70% in size
Large screens that a line does not name were inactive (follow-up assays come after a bar, where shown); ! = not confirmed by another sample. Rows were chosen to be rich in hits. Some 2.1% of all compounds tested hit in one or more screens of this group. Unless noted, calls come from the whole dose curve; as a rule, active = well fitted activation curve with a large enough effect; inconclusive = small, poorly fitted or top-dose-only effect; inactive = flat fitted curve, though single readings scatter.

O=C(c1ccccc1O)N1CCN(S(=O)(=O)c2ccc3ccccc3c2)CC1	none (no result: D2 PAM-1, D2 PAM-2, D2 ag-1, D2 antagonist, D2 ag-2)
Cc1cccc(CNCc2ccco2)c1	none (no result: D2 PAM-1, D2 PAM-2, D2 ag-1, D2 antagonist, D2 ag-2)
Cc1cc(C(=O)N2CCCC(N3CCN(c4ccccc4C)CC3)C2)no1 (stereo not drawn)	none (no result: D2 PAM-1, D2 ag-1, D2 antagonist)
O=[N+]([O-])c1cc(Cl)ccc1Oc1ccc(-c2nnco2)cc1	none
COc1cccc(COC(=O)C2CC(=O)N(Cc3ccccc3)C2)c1OC (stereo not drawn)	none (no result: D2 PAM-1, D2 ag-1, D2 antagonist)
COc1ccccc1NCC(O)COc1ccc(C(C)(C)C)cc1 (stereo not drawn)	none
COc1ccc(OCC(O)CNCCOc2ccccc2OC)c(C(C)(C)C)c1 (stereo not drawn)	D2 ag-1 45, D2 antagonist 71 | D3 ag inactive | D2 ag-3 inactive
O=c1[nH]cnc2sc3c(c12)CN(Cc1ccccc1)CC3	D2 ag-1 78, D2 antagonist 74, D2 ag-2 inconclusive | D3 ag inactive | D2 ag-3 inactive
COc1ccc([N+](=O)[O-])cc1NC(=O)CCN1CCN(c2ccccc2OC)CC1	D2 ag-1 66, D2 antagonist 101 | D3 ag inactive | D2 ag-3 inactive
COc1cc2c(cc1OC)CN(Cc1cc(=O)oc3cc(C)c(C)cc13)CC2	none
Nc1c(Cl)cc(NC(=O)c2cnc3ccccc3n2)cc1Cl	none (no result: D2 PAM-1, D2 PAM-2, D2 ag-1, D2 antagonist, D2 ag-2)
CCOc1cc(/C=C/C(=O)c2ccc(OC)c(Br)c2)ccc1OC	none (no result: D2 PAM-1, D2 PAM-2, D2 ag-1, D2 antagonist, D2 ag-2)
COC(=O)c1sc(=S)n(-c2c(C)cccc2C)c1N	none (no result: D2 PAM-1, D2 PAM-2, D2 ag-1, D2 antagonist, D2 ag-2)
CCc1ccc(NC(=O)NNC(=O)CCc2ccccc2)cc1	none
O=C(CSc1nc(-c2ccco2)nc2ccccc12)NCCc1ccccc1	none (no result: D2 PAM-1, D2 PAM-2, D2 ag-1, D2 antagonist, D2 ag-2)
Cc1ccc(-c2n[nH]c(=O)c3ccccc23)cc1S(N)(=O)=O	LDHA block -30.2!
CCCCCN(CCCCC)C(=S)Nc1ccc(Br)cc1Cl	none (no result: D2 PAM-1, D2 PAM-2, D2 ag-1, D2 antagonist, D2 ag-2)
O=C(Nc1ccc(Cl)c(C(F)(F)F)c1)C1=C(c2ccccc2)S(=O)(=O)CCO1	none (no result: D2 PAM-1, D2 PAM-2, D2 ag-1, D2 antagonist, D2 ag-2)
CC(C)N(Cc1nc(-c2ccccc2)no1)C(=O)c1ccc(Cl)cc1	D2 ag-1 51.1 | D3 ag inactive | D2 ag-3 inactive
Cn1c(C(=O)NCCCN2CCN(c3ccccc3F)CC2)cc2c(=O)n(C)c3ccccc3c21	D2 ag-1 73, D2 antagonist 98, D2 ag-2 inconclusive | D3 ag inactive | D2 ag-3 inconclusive
O=C(CN1C(=O)S/C(=C\c2cccn2-c2ccc(C(=O)O)cc2)C1=O)Nc1ccc(F)cc1	none (no result: D2 PAM-1, D2 PAM-2, D2 ag-1, D2 antagonist, D2 ag-2)
O=C(CCc1ccccc1)NC1(C(F)(F)F)C(=O)Nc2c1c(=O)[nH]c(=O)n2Cc1ccccc1 (stereo not drawn)	LDHA block -35 (no result: D2 PAM-1, D2 PAM-2, D2 ag-1, D2 antagonist, D2 ag-2)
CN(Cc1ccc2c(c1)OCCO2)C(=O)CN1C(=O)NC2(CCCCC2)C1=O	none
CSc1ccccc1NC(=O)COc1ccc2c(c1)CCC(=O)N2	none (no result: D2 PAM-1, D2 PAM-2, D2 ag-1, D2 antagonist, D2 ag-2)
Cc1cc2cc(CNC(=S)Nc3ccc(Br)cc3)ccc2[nH]1	none (no result: D2 PAM-1, D2 PAM-2, D2 ag-1, D2 antagonist, D2 ag-2)
CCn1c(=O)c(CCC(=O)N2CCN(c3ccccn3)CC2)c(C)c2c(C)nn(-c3ccccc3)c21	none | D3 ag inactive | D2 ag-3 inactive
O=C(Nc1cccc(Cl)c1)c1nc[nH]c1C(=O)NCc1ccccc1	none | D3 ag inactive | D2 ag-3 inactive
Cc1ccc(-c2nc3ncccc3o2)cc1NC(=O)Cc1ccc(Cl)cc1	D2 PAM-1 30.6
Cc1nc(NCCc2ccccc2)c2nnn(Cc3ccccc3Cl)c2n1	none | D3 ag inactive | D2 ag-3 inactive
C=CCNc1nc(N2CCCCC2)c(C#N)c2c1CN(Cc1ccccc1)CC2	D2 antagonist 72.4
NC(=O)COc1ccc(C2CC(=O)Nc3nc(N4CCCCC4)sc32)cc1 (stereo not drawn)	none (no result: D2 PAM-1, D2 PAM-2, D2 ag-1, D2 antagonist, D2 ag-2)
COC(=O)c1[nH]c2cccc(OC)c2c1NC(=O)CCN1CCN(c2ccccc2OC)CC1	D2 ag-1 53, D2 antagonist 83 | D3 ag inactive | D2 ag-3 inactive
